Results from PubChem BioAssay.
Active and inactive are the calls of the source.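 The calls were made as follows: active = compounds killing one labelled cell type while sparing the other, by normalised counts and ratio limits, not self-fluorescent; inactive = the rest.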

Assay: differential killing of epithelial or mesenchymal cells, primary screen, imaging, PC-3E GFP, TEM4-18 mCherry, co-culture (AID 1345086);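 also: cells exposed to compound for 72 h before imaging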;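 as to red/green cell ratio (normalised): normalised mesenchymal count divided by normalised epithelial count so high means epithelial killing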
Settings: imaging cell counts, at 1 µM; for red/green cell ratio (normalised): actives lie on both sides, counts scaled to control wells, 1 = unselective
[1] = measured here: epithelial PC-3E GFP cell survival
[2] = measured here: mesenchymal TEM4-18 mCherry cell survival

Row | SMILES | red/green cell ratio (normalised) | normalised cell number [1] | normalised cell number [2]
1 | COc1cccc2c1C(=O)OCc1cc(C)cc(O)c1O2 | 0.9 (inactive) | 1.17 | 1.05
2 | C=C(C)n1cc(C(=O)O)c(=O)c2cc(F)c(N3CC[C@@H](CN)C3)c(OC)c21 | 1.13 (inactive) | 1.07 | 1.21
3 | CC(C)/C(O)=C1/C(=O)O[C@@H](c2ccoc2)[C@]2(C)C(O)[C@@H](O)[C@@]34OC5(C)OC67CC(C)(C(O)[C@]6(O)[C@@H](O)[C@]3(O5)C12)[C@H](CC(=O)O)C74C (stereo partly specified) | 1.06 (inactive) | 1 | 1.06
4 | COC(=O)C[C@@H]1C2(C)C(=O)[C@@H](CC3C2CC[C@]2(C)C3CC(=O)O[C@H]2c2ccoc2)[C@H](OC(C)=O)C1(C)C (stereo partly specified) | 0.92 (inactive) | 1.04 | 0.95
5 | O=c1cc(-c2ccccc2)oc2cc(O[C@@H]3O[C@H](CO)[C@@H](O)[C@H](O)[C@H]3O)c(O)c(O)c12 | 0.89 (inactive) | 1.13 | 1
6 | CN(C(=O)OCc1ccccc1)C1C(O[C@@H]2OC(COS(=O)(=O)O)C(NC(=O)OCc3ccccc3)[C@H](OS(=O)(=O)O)[C@H]2OS(=O)(=O)O)OC2C[C@@H](NC(=O)OCc3ccccc3)[C@@H](OC3C(NC(=O)OCc4ccccc4)C[C@@H](NC(=O)OCc4ccccc4)[C@H](OS(=O)(=O)O)[C@H]3OS(=O)(=O)O)OC2C1OS(=O)(=O)O (stereo partly specified) | 0.95 (inactive) | 1.05 | 1
7 | CC(C)=CCCC(C)C1CC[C@@]2(C)C3=C(CC[C@]12C)C1(C)CC[C@H](O)C(C)(C)C1CC3 (stereo partly specified) | 1.05 (inactive) | 1.09 | 1.14
